According to the supplement of paper PMC8183993:
“And” between values parts separate entries of the source, which are not always exact repeats. Equal entries are not always repeated. Structures can show the parent of a compound that is named as a salt. ± gives the standard deviation of the averaged measurements. Over roughly 3,100 compounds, “mean cytoplasmic OPP incorporation (global translation) relative to DMSO” has its median near 100; the lowest 2% begin near 56. The sample as a whole holds a higher share of the lowest values than the screen did.

The compounds below were run on U2OS (assay: mean cytoplasmic OPP incorporation (global translation) relative to DMSO (% of DMSO); higher = more protein synthesis). Conditions: 10 µM; 24 h.
Experimental: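 Primary image-based screen in U2OS cells: compounds at 10 uM for 24 h, then a 1 h o-propargyl-puromycin (OPP) pulse, click labelling, and high-throughput microscopy. Mean cytoplasmic OPP intensity and nuclei count were normalised to DMSO wells within each plate (DMSO = 100) and averaged over triplicate plates.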

Compound	mean cytoplasmic OPP incorporation
N=C(N)c1ccc(N2CCN(C3CCN(CC(=O)O)CC3)CC2)cc1	99.3
Cl/C(=C\n1cncn1)c1ccc(Cl)cc1Cl [Loreclezole hydrochloride]	98.7
NCC1CCC(C(=O)N[C@@H](Cc2ccccc2)C(=O)Nc2ccc(CC(=O)O)cc2)CC1 (some centres not stated)	97.5
CSc1cccc(Nc2ncc3cc(-c4c(Cl)cccc4Cl)c(=O)n(C)c3n2)c1	116
COC(C)(C)CCCC(C)C/C=C/C(C)=C/C(=O)O (configuration not stated) [Methoprene acid]	99.2
O=C(NCCN1CCOCC1)c1ccc(Cl)cc1 [Moclobemide]	91.9
Cc1ccc([N+](=O)[O-])cc1S(=O)(=O)N(C)C	94.1
CC(=O)OC[C@H]1O[C@@H]([S-])[C@H](OC(C)=O)[C@@H](OC(C)=O)[C@@H]1OC(C)=O.CCP(CC)CC.[Au+] [Auranofin]	10.4
O=C1C(Cl)=C(NCCN2CCOCC2)C(=O)c2ncccc21	31
CCCCc1nc2ccn(Cc3cccs3)c(=O)c2n1Cc1ccc(-c2ccccc2-c2nn[nH]n2)cc1	104
Cc1oc(S(=O)(=O)N2CCCCC2)cc1NC(=O)Nc1ccccc1	102
Cc1cc(-c2ccccc2)nnc1NCCN1CCOCC1 [Minaprine dihydrochloride]	99.4
CC(C)[C@H]1c2ccc(F)cc2CC[C@@]1(CCN(C)CCCc1nc2ccccc2[nH]1)OC(=O)C1CC1 [NNC 55-0396 dihydrochloride]	55.5
Cc1cc(Nc2ncc(Cl)c(Nc3ccccc3S(=O)(=O)C(C)C)n2)c(OC(C)C)cc1C1CCNCC1 [Ceritinib (LDK378)]	25.4
O=[N+]([O-])c1ccc(Oc2ccc(Br)cc2)c(C(O)P(=O)(O)O)c1 (configuration not stated)	95.9
CC(=O)N1CCN(C)CC1 [1-Acetyl-4-methylpiperazine hydrochloride]	99.1
CC(C)C(=O)SCCCCCCC(=O)Nc1nc(-c2ccccc2)cs1	117
O=C1c2ccccc2C(=O)c2c1ccc(O)c2O [Alizarin]	106
Cc1[nH]c(=O)c(C#N)cc1-c1ccncc1 [Milrinone]	94.4

Compound	mean cytoplasmic OPP incorporation
COc1cc(N)c(Cl)cc1C(=O)OCCCN1CCCCC1	104
COCC(=O)O[C@]1(CCN(C)CCCc2nc3ccccc3[nH]2)CCc2cc(F)ccc2[C@@H]1C(C)C [Mibefradil dihydrochloride]	116
O=C1c2ccccc2-c2nc3nonc3nc21	81.3
COC(=O)C(Cc1ccc(OCCn2c(=O)sc3cc(C(=O)c4ccccc4)ccc32)cc1)C(=O)OC	105
O=C(O)c1ccc(N2C(=O)C(=Cc3ccccc3)SC2=S)cc1	102
CCCCCCN(CCCCCC)C(=O)Cc1c(-c2ccc(Cl)cc2)[nH]c2ccc(Cl)cc12	104
O=C1NC(=O)/C(=C/c2ccc3nccc(-c4ccncc4)c3c2)S1	90.1
N#Cc1ccc(NC(=O)Nc2ccccc2Br)c2n[nH]nc12	104
COc1cc(C#N)ccc1S(=O)(=O)Nc1ccc2c(c1)cc(C)c(=O)n2C	109
O=C1Nc2ccc(-c3cccnc3)cc2/C1=C/c1ccc[nH]1 [JAK3 Inhibitor VI]	90
COc1ccccc1N1CCN(CCCCNC(=O)c2ccc3ccccc3c2)CC1	112
c1ccc(-c2n[nH]c3c2oc2ccccc23)cc1	87.3
Cn1cccc1/C=C1\C(=O)NC(=O)c2ccccc21	89.4
CC1(C)CCC(C)(C)c2cc(C(=O)Nc3ccc(C(=O)O)cc3)ccc21	105 and 99.6
Cc1nc(Nc2n[nH]c3c2CN(C(=O)N[C@H](CN(C)C)c2ccccc2)C3(C)C)c2sccc2n1	45.5
O=C(NCCCCN1CCN(c2cccc(Cl)c2Cl)CC1)c1ccc2c(c1)Cc1ccccc1-2	107
CSCC[C@H](NC=O)C(=O)N[C@@H](CC(=O)O)C(=O)NCC(=O)N[C@@H](CS)C(=O)N[C@@H](CCC(=O)O)C(=O)N[C@@H](CC(C)C)C(=O)O	103
CCN(CC)CCOc1ccc(Nc2ncc3cc(-c4c(Cl)cccc4Cl)c(=O)n(C)c3n2)cc1	53.6
N#Cc1ccc(NCCNCC(=O)N2CCC[C@H]2C#N)nc1 [NVP DPP 728 dihydrochloride]	90.3

Compound	mean cytoplasmic OPP incorporation
Cc1ccc([N+](=O)[O-])cc1S(=O)(=O)N(C)/N=C/c1cnc2ccc(Br)cn12	44.3
O=C1C(SCCO)=C(SCCO)C(=O)c2ccccc21	71.3 and 55.3
COc1cc(-c2cn(C)c(=O)c3cnccc23)c(OC)cc1CN(C)C	95.8
CC(C)Oc1cc(Nc2nc(N[C@@H](C)c3ccc(F)cn3)ncc2Cl)n[nH]1	110
CC(C)=CCC/C(C)=C/CC/C(C)=C/CSCC(=O)O [Farnesylthioacetic acid]	96.1
COc1ccc(CCN(C)CCCOc2ccc(S(=O)(=O)c3c(C(C)C)c4ccccc4n3C)cc2)cc1OC	110
CC(C)N1Cc2cc(S(C)(=O)=O)ccc2N(CCN2CC=C(c3c[nH]c4cc(F)ccc34)CC2)S1(=O)=O	106
CN(CCc1ccc(Cl)c(Cl)c1)CC(O)COc1ccc(NS(C)(=O)=O)cc1 (configuration not stated)	102 and 107
O=C1NCCc2[nH]c(-c3ccncc3)cc21	49.9 ± 13
Cc1cn(CCN2CCN(c3ccccc3-c3cc(C#N)cc(C(=O)NCCCN4CCCC4)c3)CC2)c2ccccc12	30.6
Cc1ccc(CC2(O)CCN(CCOc3ccc(O)cc3)CC2)cc1	108
CSc1nc(NC2CCCC2)c([N+](=O)[O-])c(NC2CCCC2)n1	101
Cc1ccc(S(=O)(=O)C=CC#N)cc1	65.3
CC(=O)OCOC(c1cc([N+](=O)[O-])ccc1Oc1ccc(Br)cc1)P(=O)(OCOC(C)=O)OCOC(C)=O (configuration not stated)	101
Clc1cc2c(NC3CCCC3)nnc(-c3ccncc3)c2cc1Cl	114
COc1ccc(CCN(C)CCCN2CCc3cc(OC)c(OC)cc3CC2=O)cc1OC [Zatebradine hydrochloride]	107
NC[C@H]1CC[C@H](C(=O)O)CC1 [Tranexamic acid]	47
CC(C)CC(=O)Nc1n[nH]c2c1CN(C(=O)C1CCN(C)CC1)C2(C)C	65.9
Cc1cnc(Nc2ccc(OCCN3CCCC3)cc2)nc1Nc1cccc(S(=O)(=O)NC(C)(C)C)c1	82.6 and 66.4
